High-throughput results: PubChem BioAssay, Sanford-Burnham Center for Chemical Genomics
Sampled rows, rich in hits. Any-hit rate of the full collection: about 2.1%.
eIF4H inh: inhibitors of RNA binding by human eIF4H; Q15056; eIF4H fluorescence polarization binding assay; inhibition, % at 35 µM; 290,000 tested, 0.94% active; AID 2012;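 further: calls also rest on retests at 20 µM and on dose response follow-up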
CendR NRP1 mod: alters CendR peptide binding to human NRP-1; AID 602438; inhibition, % at 25 µM; O14786; FAM-RPARPAR peptide binding to NRP-1, fluorescence polarization; 360,000 tested, 0.85% active;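 active means inhibition or corrected inhibition above about 18%, plus a signal ratio from 0.5 to 1.5, limit read from the data, passing the limit was not always enough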
MLLE-PAM2 inh: blocks PAM2 peptide binding to the PABP1 MLLE domain; P11940; GST-MLLE / FITC-PAM2 fluorescence polarization; inhibition, % at 20 µM; 360,000 tested, 0.36% active; in the data active means inhibition above about 35%, passing the limit was not always enough;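 further: plate controls were DMSO wells with GST-MLLE for no effect and wells lacking GST-MLLE protein for full effect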
PABP FP inh: blocks human PABP binding to poly(A) RNA. P11940. fluorescence polarization. inhibition, % at 35 µM. 290,000 tested, 1% active;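 further: calls also rest on retests at 20 µM and on dose response follow-up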
An asterisk follows results filed as active; u = inconclusive; x = no result shown; + = active, no number. Unless noted, how the calls were made is not given here.

SMILES	eIF4H inh	CendR NRP1 mod	MLLE-PAM2 inh	PABP FP inh
COc1cc(-c2noc(C)c2/C=C/c2ccc(C(=O)O)cc2)cc(OC)c1OC	100.4*	-20.4	4.7	66.4*
CNc1snc(C)c1C(=O)OC(C)C(=O)Nc1ccc(F)cc1 (stereo not drawn)	x	-0.5	2.5	x
COc1cc(Cl)c(CNC[C@H]2O[C@@H](n3cnc4c(N)ncnc43)[C@H](O)[C@@H]2O)c(Cl)c1O	x	7.8	1.2	x
CC(=O)N1c2ccc(S(=O)(=O)N3CCC(C(=O)Nc4cccc(C)c4)CC3)cc2CC1C (stereo not drawn)	x	31.3*	4.4	x
COc1ccc2nc(NC(=O)c3cccc(S(=O)(=O)N4CCOCC4)c3)sc2c1	-11.6	0.9	-2.2	1.6
O=C(O)c1cc2ncc(CCO)cn2n1	12.6	23.7*	8.2	5.3
COc1ccc2c(c1)Cc1sc(NC(C)=O)nc1-2	-0.8	1.3	37.3*	5.9
Cc1ccccc1C(=O)NN(C)c1nc2ccccc2nc1C(F)(F)F	2.6	-10.9	2.2	0.9
Cn1c(=O)c(Nc2ccc(O)cc2)c2c3c(cccc31)C(=O)c1ccccc1-2	u	80.9*	186.7	-0.6
N#CC1(NC(=O)CSc2nnc(Nc3ccccc3F)s2)CCCC1	x	5.1	-56.7	x
COc1ccc(N=C2NN=C(c3c(C)[nH]c4ccccc34)CS2)cc1	1.5	-15.3	-124.7	5.5
Cc1cccc(N2C(=O)CC(Sc3ccccc3C(=O)O)C2=O)c1 (stereo not drawn)	-1.7	11.2	24.4	-1.3
COC(=O)c1ccc(CNC(=O)C2CCC(=O)N(C3CCCCCC3)C2)cc1 (stereo not drawn)	x	11.9	4.7	x
Cc1ccccc1CCN(C(=O)c1csnn1)C(C(=O)NC1CCCC1)c1ccco1 (stereo not drawn)	-7.8	4.9	0.9	-2.3
CN(C)N(C(=O)c1cc(-c2cccs2)nn1-c1ccccc1)C1CCS(=O)(=O)C1 (stereo not drawn)	x	3.3	-1.6	x
O=C(CN1C(=O)S/C(=C/c2ccncc2)C1=O)N1CCOCC1	0.0	16.2	48.8*	-4.1
Nc1ccc(/C=C/C(=O)c2cccs2)cc1	65.4*	-145.5	-113.5	31.8
O=C(CCN1C(=O)/C(=C/c2ccco2)SC1=S)Nc1ccc(C(=O)O)c(O)c1	86.2*	-169.4	-7.8	83.8*
COc1ccc(/C=C2\SC(=S)N(CC(=O)OCC(=O)Nc3ccc(C)cc3Cl)C2=O)cc1	-2.8	33.5*	-1.9	-4.3
COc1ccc(C(=O)NCC(c2ccco2)N2CCOCC2)cc1 (stereo not drawn)	x	-13.1	-0.7	x
COc1ccc(CNC(=O)c2cc(=O)c3cc(C)ccc3o2)cc1	-2.3	6.9	6.4	7.3
Cc1ccc(C(c2cc(Cl)c3cccnc3c2O)N2CCN(C)CC2)cc1 (stereo not drawn)	29.5	1.9	48.2*	25.8
Cc1cccc(NC2CCCCC2NS(=O)(=O)c2ccccc2)c1 (stereo not drawn)	1.3	11.1	7.5	4.6
O=C(O)c1ccc(-n2cccc2/C=C2/NC(=O)N(c3cccc(Cl)c3)C2=O)cc1	92.2	-42.2	-1.1	-9.3
Cc1ccc2cc(CN(CCCN(C)C)C(=O)NCc3ccccc3)c(=O)[nH]c2c1C	3.0	37.7*	16.9	1.1
SMILES	eIF4H inh	CendR NRP1 mod	MLLE-PAM2 inh	PABP FP inh
Cc1n[nH]c(C)c1S(=O)(=O)N1CCOCC1	0.1	26.7*	1.4	-2.0
O=c1[nH]c2cc3c(cc2cc1CN(CCc1ccccc1)Cc1nnnn1CC1CCCO1)OCO3 (stereo not drawn)	u	3.5	9.7	119.5*
Cc1ccc(NC(=O)CNC(=O)c2cccc(Cl)c2)nc1	x	-2.6	7.2	x
O=c1cc(CO)oc(C(Nc2ccccn2)c2ccc(F)cc2)c1O (stereo not drawn)	-0.4	5.5	23.8	-4.3
O=c1[nH]nc(CNc2ccc(O)cc2)c2ccccc12	59.0*	-4.5	6.3	55.0*
O=C1OC(Nc2nc(-c3ccc(F)cc3)cs2)c2ccccc21 (stereo not drawn)	-7.4	-1.9	-12.1	-1.9
Cc1ccc(-c2ccc(C3C(C#N)=C(N)Oc4n[nH]c(C)c43)o2)cc1 (stereo not drawn)	53.7*	-21.1	-16.4	75.8*
CCc1cc(C(=O)c2ccc(OC)cc2)c(N)s1	-3.1	-6.8	28.2	9.1
Cc1ccc(Cl)cc1NC(=O)COC(=O)CN1C(=O)C2CCCCC2C1=O (stereo not drawn)	x	26.2*	-6.3	x
N#C/C(=C(/O)c1ccc(-c2cccc([N+](=O)[O-])c2)o1)c1nc2ccccc2s1	69.1*	-46.1	-19.8	+
CCOCc1nnc(NC(=O)c2c(OC)cccc2OC)s1	-1.1	20.3*	28.8	-10.5
CCN1C[C@@H]2[C@@H]3C(=O)N(Cc4ccccc4)C(=O)[C@@H]3[C@](CC)(C1=O)N2C(=O)c1ccc(C(C)(C)C)cc1	x	26.0*	-7.9	x
CCN1CSC(=S)N(Cc2ccc(OC)cc2)C1	3.4	-3.3	39.8*	1.6
O=C(O)c1cc(-c2ccc(/C=C3\NC(=O)N(c4ccc(Cl)cc4)C3=O)o2)ccc1Cl	85.3*	-109.1	-15.0	92.1*
COc1ccc(CN(C)C(=O)c2cc(S(=O)(=O)NCc3ccccc3)ccc2C)c(OC)c1	x	5.8	3.8	x
Cc1ccccc1S(=O)(=O)NC(=O)C1(C)CCN1C(=O)C1(c2ccc(Cl)cc2)CCC1 (stereo not drawn)	x	-3.6	-5.3	x
COc1ccc(NCc2nnc(SCC(=O)NCc3ccccc3)n2-c2ccccc2OC)cc1	-6.8	29.1*	-12.0	-11.3
Cc1cc(F)ccc1-c1cc(C(=O)NC2CCCCC2)[nH]n1	x	21.1	6.8	x
Cc1ccc(NC(=O)Cc2ccccc2)cc1S(=O)(=O)N1CCOCC1	x	11.3	1.8	x
CCC(=O)N=c1ccn(C2=Nc3ccccc3NC2=C(C#N)C#N)cc1	73.1*	-3.9	10.7	63.6*
O=C(Nc1ccccc1N1CCOCC1)c1cc(-c2ccco2)nc2ccccc12	81.5*	-0.2	8.2	32.3
COc1ccc2[nH]c(=O)c(C(c3nnnn3CC3CCCO3)N3CCCCC3)cc2c1 (stereo not drawn)	1.4	25.5*	-8.1	7.1
COC(=O)[C@@]1(C)[C@H]2C(=O)N(C)C(=O)[C@H]2[C@H]2CN=C(SCc3ccc(Cl)cc3)N21	x	7.2	10.4	x
COc1cccc(CNS(=O)(=O)c2cc3c(cc2Cl)NC(=O)CO3)c1	4.9	8.6	-1.9	-0.1
Cc1cc(C)cc(NC(=O)c2ccc(CSc3nnnn3C)cc2)c1	7.0	28.3*	9.6	2.9
COc1ccc(N(CC(=O)N2CCOCC2)S(C)(=O)=O)cc1	-0.1	-77.6	2.5	3.7
CN(C)S(=O)(=O)c1cccc(-c2nn(-c3ccccc3)cc2/C=C(\C#N)c2nc3ccccc3[nH]2)c1	-6.9	-42.7	-25.9	4.9
CC1(C)c2ccccc2N2CC(=O)NC21/C=C/c1ccco1 (stereo not drawn)	24.5	-48.3	-25.2	-2.9
COc1ccc(C2=NNC(c3cc(Cl)cc4c3OCOC4)C2)c(O)c1 (stereo not drawn)	52.4*	x	x	12.6
Cc1ccc(C(O)c2ncc(-c3ccc(C(F)(F)F)cc3)[nH]2)cc1F (stereo not drawn)	x	-8.2	1.9	x
